Results filed as inconclusive are left out. Entries that show only a call come without a potency. Activity calls are given as the source filed them. The call rests on the fitted dose curve; in most records, active means well fitted cell-killing curve with a large enough effect; inconclusive means small, poorly fitted or top-dose-only effect, or effect the other way; inactive means no such curve, though single readings can be large or run the other way.
experiment: Quantitative High-Throughput drug screen in 47 multiple myeloma cell lines against the NCATS MIPE library collection: KMS28PE_JCRB cell viability assay (AID 1918983); conditions: KMS28PE multiple myeloma viability, CellTiter-Glo ATP, 48 h; series mostly up to 45.8 µM; further: nearly all actives have a fitted effect of over 35% in size
Method in brief: (§1)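 Myeloma cells (500/well) treated with MIPE 4.0 compounds for 48 h at 37 °C, 5% CO2. Viability read as ATP via CellTiter-Glo luminescence after 5 min at RT; DMSO-only wells = 100%, media-only = 0% viability.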
Potency means the concentration at half of the fitted maximal effect.

Question: With `CCOC(=O)[C@H](CCc1ccccc1)N[C@H]1CCc2ccccc2N(CC(=O)O)C1=O` as the compound, how does the Potency read?
Answer: Its Potency is 20.9 µM (active).

Question: With `CC(C)Cn1cnc2c(N)nc3ccccc3c21` as the compound, how does the Potency read?
Answer: Its Potency is 23.5 µM (active).

Question: Which Potency does the source give for `COc1cc(NS(=O)(=O)c2ccc(N)cc2)nc(OC)n1` here?
Answer: Its Potency is “inactive”.

Question: For `CO[C@@]12[C@H](COC(N)=O)C3=C(C(=O)C(C)=C(N)C3=O)N1C[C@@H]1N[C@@H]12`, which Potency is on record?
Answer: Its Potency is 23.5 µM (active).

Question: Which Potency does the source give for `CCN1CCCC1CNC(=O)c1cc(S(N)(=O)=O)ccc1OC` (configuration not stated) here?
Answer: The Potency was “inactive”.

Question: For `Nc1ccc(S(=O)(=O)Nc2ccccn2)cc1`, which Potency is on record?
Answer: Its Potency is “inactive”.

Question: With `O=NN(CCCl)C(=O)NC1CCCCC1` as the compound, how does the Potency read?
Answer: Its Potency is “inactive”.

Question: Which Potency does the source give for `Nc1nc(=S)c2[nH]cnc2[nH]1` here?
Answer: Its Potency is 8.33 µM (active).

Question: Which Potency does the source give for `C[C@@H]1CN(c2c(F)c(N)c3c(=O)c(C(=O)O)cn(C4CC4)c3c2F)C[C@H](C)N1` here?
Answer: The Potency was “inactive”.

Question: Which Potency does the source give for `CCc1cc(C(N)=S)ccn1` here?
Answer: The Potency was “inactive”.

Question: With `COc1ccc(C(=O)CC(=O)c2ccc(C(C)(C)C)cc2)cc1` as the compound, how does the Potency read?
Answer: The Potency was 8.33 µM (active).

Question: Which Potency does the source give for `CN(C)c1ccc(C(=C2C=CC(=[N+](C)C)C=C2)c2ccc(N(C)C)cc2)cc1` here?
Answer: The Potency was 0.105 µM (active).

Question: For `CCC(=O)O[C@]1(C(=O)SCF)[C@H](C)C[C@H]2[C@@H]3C[C@H](F)C4=CC(=O)C=C[C@]4(C)[C@@]3(F)[C@@H](O)C[C@@]21C`, which Potency is on record?
Answer: Its Potency is “inactive”.

Question: Which Potency does the source give for `NC(=O)c1cccc(N)c1` here?
Answer: The Potency was “inactive”.

Question: Which Potency does the source give for `O=P(O)(O)C(O)(Cc1cccnc1)P(=O)(O)O` here?
Answer: Its Potency is “inactive”.

Question: With `CCN(CC)CCn1c(=O)c(Cc2ccc(OC)cc2)nc2ccccc21` as the compound, how does the Potency read?
Answer: Its Potency is “inactive”.

Question: For `COc1ccc2cc3[n+](cc2c1OC)CCc1cc2c(cc1-3)OCO2`, which Potency is on record?
Answer: Its Potency is 16.6 µM (active).

Question: For `COC(=O)Nc1nc2ccc(C(=O)c3ccccc3)cc2[nH]1`, which Potency is on record?
Answer: Its Potency is 1.87 µM (active).

Question: For `CN(CCOc1ccc(CC2SC(=O)NC2=O)cc1)c1ccccn1` (configuration not stated), which Potency is on record?
Answer: Its Potency is “inactive”.

Question: For `CN(Cc1cc(Br)cc(Br)c1N)C1CCCCC1`, which Potency is on record?
Answer: Its Potency is “inactive”.

Question: For `CC(C)(C)C(=O)OCOP(=O)(COCCn1cnc2c(N)ncnc21)OCOC(=O)C(C)(C)C`, which Potency is on record?
Answer: Its Potency is 4.18 µM (active).

Question: Which Potency does the source give for `Nc1[nH]c(=O)ncc1F` here?
Answer: Its Potency is “inactive”.

Question: With `CC(C)(C)NC(=O)[C@H]1CC[C@H]2[C@@H]3CC[C@H]4NC(=O)C=C[C@]4(C)[C@H]3CC[C@]12C` as the compound, how does the Potency read?
Answer: The Potency was “inactive”.

Question: With `NNC(=O)c1ccncc1` as the compound, how does the Potency read?
Answer: The Potency was “inactive”.

Question: With `CC(C)OC(=O)C(C(=O)OC(C)C)=C1SC=CS1` as the compound, how does the Potency read?
Answer: The Potency was “inactive”.

Question: For `C1CCC(C(CC2CCCCN2)C2CCCCC2)CC1` (configuration not stated), which Potency is on record?
Answer: Its Potency is 18.7 µM (active).

Question: For `CC[C@H](NC(C)C)[C@H](O)c1ccc(O)c2[nH]c(=O)ccc12`, which Potency is on record?
Answer: Its Potency is “inactive”.

Question: With `Cc1nnc(NS(=O)(=O)c2ccc(N)cc2)s1` as the compound, how does the Potency read?
Answer: The Potency was 23.5 µM (active).

Question: For `COc1nc(N)nc2c1ncn2[C@@H]1O[C@H](CO)[C@@H](O)[C@@H]1O`, which Potency is on record?
Answer: The Potency was “inactive”.

Question: With `CN1CCN(c2c(F)cc3c(=O)c(C(=O)O)cn(CCF)c3c2F)CC1` as the compound, how does the Potency read?
Answer: Its Potency is “inactive”.

Question: For `S=P(N1CC1)(N1CC1)N1CC1`, which Potency is on record?
Answer: The Potency was “inactive”.

Question: For `Cc1ccnc2c1NC(=O)c1cccnc1N2C1CC1`, which Potency is on record?
Answer: The Potency was “inactive”.

Question: For `CCCCOc1ccc(CC(=O)NO)cc1`, which Potency is on record?
Answer: The Potency was 20.9 µM (active).

Question: With `CCCCc1oc2ccc(NS(C)(=O)=O)cc2c1C(=O)c1ccc(OCCCN(CCCC)CCCC)cc1` as the compound, how does the Potency read?
Answer: The Potency was 20.9 µM (active).

Question: With `CC(=O)CC(c1ccccc1)c1c(O)c2ccccc2oc1=O` (configuration not stated) as the compound, how does the Potency read?
Answer: Its Potency is “inactive”.

Question: With `CNS(=O)(=O)CCc1ccc2[nH]cc(C3CCN(C)CC3)c2c1` as the compound, how does the Potency read?
Answer: Its Potency is “inactive”.

experiment: Quantitative High-Throughput drug screen in 47 multiple myeloma cell lines against the NCATS MIPE library collection: L363_DSMZ cell viability assay (AID 1918984); conditions: L363 myeloma viability, CellTiter-Glo ATP luminescence, 48 h; series mostly up to 45.8 µM; further: nearly all actives have a fitted effect of over 40% in size
Method in brief: as §1

Question: Which Potency does the source give for `CCOC(=O)[C@H](CCc1ccccc1)N[C@H]1CCc2ccccc2N(CC(=O)O)C1=O` here?
Answer: The Potency was 7.43 µM (active).

Question: Which Potency does the source give for `CC(C)Cn1cnc2c(N)nc3ccccc3c21` here?
Answer: Its Potency is 4.18 µM (active).

Question: Which Potency does the source give for `COc1cc(NS(=O)(=O)c2ccc(N)cc2)nc(OC)n1` here?
Answer: Its Potency is “inactive”.

Question: With `CCN1CCCC1CNC(=O)c1cc(S(N)(=O)=O)ccc1OC` (configuration not stated) as the compound, how does the Potency read?
Answer: The Potency was “inactive”.

Question: With `Nc1ccc(S(=O)(=O)Nc2ccccn2)cc1` as the compound, how does the Potency read?
Answer: The Potency was “inactive”.

Question: Which Potency does the source give for `O=NN(CCCl)C(=O)NC1CCCCC1` here?
Answer: Its Potency is “inactive”.

Question: Which Potency does the source give for `C[C@@H]1CN(c2c(F)c(N)c3c(=O)c(C(=O)O)cn(C4CC4)c3c2F)C[C@H](C)N1` here?
Answer: The Potency was “inactive”.

Question: Which Potency does the source give for `CCc1cc(C(N)=S)ccn1` here?
Answer: Its Potency is “inactive”.

Question: Which Potency does the source give for `COc1ccc(C(=O)CC(=O)c2ccc(C(C)(C)C)cc2)cc1` here?
Answer: Its Potency is 6.62 µM (active).

Question: Which Potency does the source give for `O=P(O)(O)C(O)(Cc1cccnc1)P(=O)(O)O` here?
Answer: The Potency was “inactive”.

Question: Which Potency does the source give for `CCN(CC)CCn1c(=O)c(Cc2ccc(OC)cc2)nc2ccccc21` here?
Answer: The Potency was “inactive”.

Question: With `COc1ccc2cc3[n+](cc2c1OC)CCc1cc2c(cc1-3)OCO2` as the compound, how does the Potency read?
Answer: The Potency was 6.62 µM (active).

Question: Which Potency does the source give for `CN(Cc1cc(Br)cc(Br)c1N)C1CCCCC1` here?
Answer: Its Potency is “inactive”.

Question: With `CC(C)(C)C(=O)OCOP(=O)(COCCn1cnc2c(N)ncnc21)OCOC(=O)C(C)(C)C` as the compound, how does the Potency read?
Answer: The Potency was 4.69 µM (active).

Question: With `Nc1[nH]c(=O)ncc1F` as the compound, how does the Potency read?
Answer: Its Potency is “inactive”.

Question: Which Potency does the source give for `NNC(=O)c1ccncc1` here?
Answer: Its Potency is “inactive”.

Question: Which Potency does the source give for `CC(C)OC(=O)C(C(=O)OC(C)C)=C1SC=CS1` here?
Answer: The Potency was “inactive”.

Question: With `C1CCC(C(CC2CCCCN2)C2CCCCC2)CC1` (configuration not stated) as the compound, how does the Potency read?
Answer: Its Potency is 8.33 µM (active).

Question: Which Potency does the source give for `CC[C@H](NC(C)C)[C@H](O)c1ccc(O)c2[nH]c(=O)ccc12` here?
Answer: The Potency was “inactive”.

Question: With `Cc1nnc(NS(=O)(=O)c2ccc(N)cc2)s1` as the compound, how does the Potency read?
Answer: Its Potency is 1.18 µM (active).

Question: Which Potency does the source give for `COc1nc(N)nc2c1ncn2[C@@H]1O[C@H](CO)[C@@H](O)[C@@H]1O` here?
Answer: The Potency was “inactive”.

Question: With `CN1CCN(c2c(F)cc3c(=O)c(C(=O)O)cn(CCF)c3c2F)CC1` as the compound, how does the Potency read?
Answer: The Potency was “inactive”.

Question: Which Potency does the source give for `Cc1ccnc2c1NC(=O)c1cccnc1N2C1CC1` here?
Answer: The Potency was “inactive”.

Question: For `CCCCOc1ccc(CC(=O)NO)cc1`, which Potency is on record?
Answer: Its Potency is 18.7 µM (active).

Question: With `CCCCc1oc2ccc(NS(C)(=O)=O)cc2c1C(=O)c1ccc(OCCCN(CCCC)CCCC)cc1` as the compound, how does the Potency read?
Answer: The Potency was 8.33 µM (active).

Question: For `CNS(=O)(=O)CCc1ccc2[nH]cc(C3CCN(C)CC3)c2c1`, which Potency is on record?
Answer: Its Potency is 23.5 µM (active).

Reference: PubChem BioAssay (NCATS)
